Measurements reported in PubChem BioAssay AID493221 (Johns Hopkins Ion Channel Center, 2011).
About 1,700 (71%) of roughly 2,400 compounds were called active.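 The calls were made as follows: active = choline transporter activity left, mean of duplicates at 10 µM, below buffer-only control mean minus 3 SD; inactive = the rest.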 The set was probably picked from earlier hits. Only a sample is shown.

The molecules below were run against High affinity choline transporter 1 (Homo sapiens) (UniProt Q9GZV3) (assay: human choline transporter blockers – cell-based, membrane potential dye, duplicate, confirmation (AID 493221)). Conditions: CHT-expressing cells, at 10 µM, LV-to-AA substituted CHT, HEK293 cells.
High affinity choline transporter 1 (Homo sapiens), sequence (Q9GZV3 whole entry, looked up): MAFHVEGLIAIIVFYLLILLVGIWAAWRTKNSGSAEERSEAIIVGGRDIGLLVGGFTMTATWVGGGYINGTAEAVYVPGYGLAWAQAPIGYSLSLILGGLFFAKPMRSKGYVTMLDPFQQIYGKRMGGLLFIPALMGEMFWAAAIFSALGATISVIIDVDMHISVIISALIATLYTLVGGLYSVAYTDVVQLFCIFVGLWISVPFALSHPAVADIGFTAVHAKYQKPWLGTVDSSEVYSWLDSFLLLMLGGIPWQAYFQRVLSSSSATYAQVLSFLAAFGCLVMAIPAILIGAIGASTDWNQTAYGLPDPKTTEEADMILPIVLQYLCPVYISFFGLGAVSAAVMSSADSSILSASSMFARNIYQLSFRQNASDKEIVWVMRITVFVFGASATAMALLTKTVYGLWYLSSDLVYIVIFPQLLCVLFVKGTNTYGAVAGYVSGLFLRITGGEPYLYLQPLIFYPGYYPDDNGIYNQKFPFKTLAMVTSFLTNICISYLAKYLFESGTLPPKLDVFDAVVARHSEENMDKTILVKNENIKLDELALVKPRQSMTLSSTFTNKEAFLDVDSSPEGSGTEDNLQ

| Compound | CHT activity remaining % of control (stronger effect = lower value) |
| --- | --- |
| O=S(=O)(Nc1ccc(Cl)cn1)c1cnc(Cl)c(Br)c1 | inactive |
| OC1CN=C2Sc3ccccc3N2C1 (stereo not given) | 46.2% (active) |
| COC(=O)C(C(=O)Nc1cccc(Cl)c1C)C1CCCC1 (stereo not given) | inactive |
| CCN(Cc1ccccc1)S(=O)(=O)c1cc(C(=O)O)ccc1OC | 58.7% (active) |
| COc1ccc2c(c1)OC(O)(C(F)(F)C(F)F)CC2=O (stereo not given) | 25.8% (active) |
| CCc1cc2c(N3CCN(c4nnc(CC)s4)CC3)ncnc2s1 | 67.1% (active) |
| CCC(C(=O)N1CCOCC1)n1c(C(=O)OC)cc2occc21 (stereo not given) | 55% (active) |
| Cc1ccccc1-n1c(C)cc(/C=N/NC(=O)c2ccc(CN3CCOCC3)cc2)c1C | 69.4% (active) |
| O=C(c1cccs1)C1C(c2ccc(Br)cc2)NC(=S)NC1(O)C(F)(F)F (stereo not given) | 54.2% (active) |
| O=C(O)CC1=C(Nc2ccccc2)C(=O)N(c2ccccc2)C1c1ccc(Cl)cc1 (stereo not given) | 26.7% (active) |
| O=C(Nc1ccn(Cc2ccccc2)n1)c1n[nH]c([N+](=O)[O-])c1Cl | 48.6% (active) |
| COc1ccc(C(=O)NNC(=S)NC(=O)c2ccccc2)cc1 | 59.6% (active) |
| CCCCCn1c(=O)c(C(=O)OCC)c(Cl)c2ccccc21 | 45.3% (active) |
| Cc1cccc(C)c1NC(=O)c1ccc(CN2CCc3ccccc3C2)cc1 | 53.4% (active) |
| Cc1nn(CC(=O)NCC2CCCO2)c(=O)c2cc3ccccc3n12 (stereo not given) | inactive |
| Cc1ccc(NNC(=O)c2cccs2)cc1Cl | 64.8% (active) |
| CCN(CC(=O)NCc1ccc(Cl)cc1)C(=O)CSc1ccccc1 | inactive |
| CC(=O)N1CCN(S(=O)(=O)c2cccc(C(=O)NC3CCC(C)CC3)c2)CC1 (stereo not given) | 70.5% (active) |
| CC(=O)Nc1nc2c(s1)C(=O)NCC(C)(C)C2 | inactive |
| O=C(CCCN1C(=O)CSc2ncccc21)N1CCN(c2cccc(C(F)(F)F)c2)CC1 | 42.1% (active) |
| Cn1c2ccccc2c(=O)c2c(O)cccc21 | 65.5% (active) |
| O=C(Cn1nc(C(F)(F)F)c2c1CCC2)NCc1ccc(F)cc1 | 63.8% (active) |
| Cc1[nH]c2ccccc2c1C(=O)CN1CCCC(C)C1 (stereo not given) | 60.9% (active) |
| CC(C)(C)c1ccc(C(=O)CSc2ncn[nH]2)cc1 | 42.8% (active) |
| O=C(Nc1ccccc1C(=O)NCCCn1ccnc1)c1ccc(Cl)cc1Cl | 52.6% (active) |
